# Results filed as inconclusive are left out. Active and inactive are the calls of the source. The calls were made as follows, unless noted: active = hit-call score of the fitted dose curve at least 0.9, where 1 is the maximum; inconclusive = response in the unintended direction; inactive = score below 0.9.
# Biological target: X-box-binding protein 1 (Homo sapiens) (UniProt P17861)
# Experiment: ATG_Xbp1_CIS: Attagene CIS-FACTORIAL HepG2 Assay for human X-box Binding Protein 1 (XBP1) (AID 2282972; active = hit-call score of the fitted dose curve at least 0.9, where 1 is the maximum; inactive = score below 0.9)
# Conditions: HepG2 XBP1 cis-element reporter, Attagene multiplex; actives raise or lower the signal
# Method in brief: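 HepG2 cells transiently transfected with multiple cis-element reporter units report endogenous TF activity; 24 h exposure, then reporter mRNA measured by RT-PCR, 6-FAM labelling, HpaI digestion and capillary electrophoresis. Bidirectional fitting versus DMSO.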
# Sequence of X-box-binding protein 1 (Homo sapiens) (P17861 whole entry, looked up): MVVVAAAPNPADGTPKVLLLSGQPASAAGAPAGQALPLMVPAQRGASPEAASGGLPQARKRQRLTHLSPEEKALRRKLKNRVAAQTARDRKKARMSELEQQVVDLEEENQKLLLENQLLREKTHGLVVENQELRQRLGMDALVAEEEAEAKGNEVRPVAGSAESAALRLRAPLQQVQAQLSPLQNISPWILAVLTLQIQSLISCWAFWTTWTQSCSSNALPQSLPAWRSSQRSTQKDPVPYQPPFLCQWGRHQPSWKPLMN
Compound,outcome,AC50
CC(C)C(=O)OCc1ccccc1,inactive,–
OCC1CCCO1 (configuration not stated),inactive,–
NC(=O)C(F)(F)C(F)(F)C(F)(F)F,inactive,–
F[Si-2](F)(F)(F)(F)F,inactive,–
c1ccc(C[P+](c2ccccc2)(c2ccccc2)c2ccccc2)cc1,–,53.4 µM (active)
CC(=O)C=O,inactive,–
COCCOCCC[Si](C)(O[Si](C)(C)C)O[Si](C)(C)C,–,2.99 µM (active)
CCOC(=O)C1CC(=O)C(=C(O)C2CC2)C(=O)C1 (configuration not stated),inactive,–
NC(O)(C(F)(F)F)C(F)(F)F,inactive,–

# System: not listed separately
# Experiment: ATG_M_19_TRANS: Attagene TRANS-FACTORIAL HepG2 Assay for M19 Transcription Factor (Internal Marker) (AID 2282974)
# Conditions: HepG2 Attagene TRANS-FACTORIAL M19 internal marker reporter
# Method in brief: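 Multiplexed TRANS format: HepG2 liver cells bearing transient GAL4-UAS reporter units, chemical treatment 24 h, reporter transcripts quantified by RT-PCR plus capillary electrophoresis. DMSO defines baseline.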
row,Compound,outcome
1,O=c1[nH]cccc1O,inactive
2,CCC(C)CO (configuration not stated),inactive
3,O=C(c1ccccc1)c1ccc(O)cc1O,inactive
4,CC(C)OC=O,inactive
5,C#CC(O)CCC (configuration not stated),inactive
6,O=C(Cl)c1ccc(Cl)cc1Cl,inactive
7,OCC(F)(F)C(F)(F)C(F)(F)C(F)(F)C(F)(F)C(F)(F)CO,inactive
8,C[Si](C)O[Si](C)C,inactive
9,O=C1C=CC(=O)N1c1ccc(Cc2ccc(N3C(=O)C=CC3=O)cc2)cc1,inactive
10,CC(=O)CCC(C)C,inactive
11,COCCC(=O)OC,inactive
12,O=c1cccc[nH]1,inactive
13,CCCCCCCCCCCCCC[P+](CCCC)(CCCC)CCCC,inactive
14,CCN=C1C=CC(=C(c2ccc(N(CC)CC)cc2)c2ccc(N(CC)CC)cc2)c2ccccc21,inactive
15,CO[Si](C)(CCC(F)(F)C(F)(F)C(F)(F)C(F)(F)C(F)(F)C(F)(F)F)OC,inactive
16,CC(C)C(=O)OCc1ccccc1,inactive
17,CN(C)C(C)(C)CO,inactive
18,c1ccc(C[P+](c2ccccc2)(c2ccccc2)c2ccccc2)cc1,inactive
19,CCOCOCC,inactive
20,C=CCOC(=O)CC(C)C,inactive
21,O=S(=O)(O)CCC(F)(F)C(F)(F)C(F)(F)C(F)(F)F,inactive
22,CC(=O)C=O,inactive
23,Cc1cccc(C)n1,inactive
24,COCCOCCC[Si](C)(O[Si](C)(C)C)O[Si](C)(C)C,inactive

# System: not listed separately
# Experiment: ATG_GAL4_TRANS: Attagene TRANS-FACTORIAL HepG2 Assay for GAL4 (Internal Marker) (AID 2282976)
# Conditions: HepG2 Attagene TRANS GAL4 internal marker reporter
# Method in brief: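 HepG2 cells transiently transfected with multiplexed GAL4-UAS reporter constructs were dosed for 24 h. Reporter mRNA was measured by RT-PCR, 6-FAM primer extension, HpaI digestion and capillary electrophoresis, and gain of signal was fitted relative to DMSO.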
row,Compound,outcome
1,O=c1[nH]cccc1O,inactive
2,O=C(c1ccccc1)c1ccc(O)cc1O,inactive
3,CC(C)OC=O,inactive
4,CCCCCCCC/C=C\CCCCCCCC(=O)OCC(O)CO (configuration not stated),inactive
5,C#CC(O)CCC (configuration not stated),inactive
6,CCOC(OCC)OCC,inactive
7,CCOCN(C(=O)CS(=O)(=O)O)c1c(C)cccc1CC,inactive
8,C[Si](C)O[Si](C)C,inactive
9,O=C1C=CC(=O)N1c1ccc(Cc2ccc(N3C(=O)C=CC3=O)cc2)cc1,inactive
10,COCCC(=O)OC,inactive
11,CCCC(=O)OCC(COC(=O)CCC)OC(=O)CCC,inactive
12,CC(C)OC(=O)COc1ccc(Cl)cc1Cl,inactive
13,CCCCCCCCCCCCCC[P+](CCCC)(CCCC)CCCC,inactive
14,CCN=C1C=CC(=C(c2ccc(N(CC)CC)cc2)c2ccc(N(CC)CC)cc2)c2ccccc21,inactive
15,C=CC(=O)OCCC(F)(F)C(F)(F)C(F)(F)C(F)(F)F,inactive
16,CC(=O)c1ccccc1N,inactive
17,CC(C)C(=O)OCc1ccccc1,inactive
18,CN(C)C(C)(C)CO,inactive
19,c1ccc(C[P+](c2ccccc2)(c2ccccc2)c2ccccc2)cc1,inactive
20,C=CCOC(=O)CC(C)C,inactive
21,CC(=O)C=O,inactive
22,Cc1cccc(C)n1,inactive
23,CCOC(=O)C1CC(=O)C(=C(O)C2CC2)C(=O)C1 (configuration not stated),inactive
24,NC(O)(C(F)(F)F)C(F)(F)F,inactive
